Among the test systems are SK-MEL-2 melanoma; EKVX NSCLC; SN12C renal; UO-31 renal; TK-10 renal; ACHN renal; CAKI-1 renal; A498 renal; CCRF-CEM leukemia; MOLT-4 leukemia.
Common to all, as to test: NCI-60 one-dose screen, 48 h (100 = growth as untreated, 0 = no growth, -100 = all killed)
What all share (settings): 10 µM unless noted

From PubChem BioAssay (NCI) come the findings set out here.

The panel holds about 83,000 compounds, 20% with a hit somewhere; the sample as a whole holds those more often.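 Single-concentration screen, 48 h exposure, 96-well plates. Endpoint: percent growth. Below 10 = active.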 A number with no mark means an inactive call. Active and inactive are the calls of the source.

Turning to `O=C(NN1C(=O)/C(=C/C=C/c2ccc([N+](=O)[O-])o2)SC1=S)c1ccc(Cl)cc1`, the growth is -90.8% (active) in the test on SK-MEL-2 melanoma; -97.4% (active) with EKVX NSCLC; -98.6% (active) in the test on SN12C renal; -100% (active) in the test on UO-31 renal; -99% (active) with TK-10 renal; -100% (active) with ACHN renal. The growth was -100% (active) in the test on CAKI-1 renal, -93.7% (active) with A498 renal, -14.7% (active) with CCRF-CEM leukemia and 2.15% (active) in the test with MOLT-4 leukemia.

As to `CCCS(=O)(=O)N1CCCC(C(=O)Nc2nc3ccc(NC(=O)c4ccc(F)c(OC)c4F)cc3s2)C1` (stereo not given), the growth was 49.7% in the test with SK-MEL-2 melanoma; 39.7% in the test with EKVX NSCLC; 65.5% in the test on SN12C renal; 38.8% in the test with UO-31 renal; 75.3% with TK-10 renal; 46.7% in the test on ACHN renal. Moreover, the growth in the test on CAKI-1 renal was 43.2%; in the test on A498 renal it was 84.3%; in the test with CCRF-CEM leukemia, 14.9%; in the test with MOLT-4 leukemia it was 0.124% (active).

For `CCCCCCCS(=O)(=O)N1CCCC(C(=O)Nc2nc3ccc(NC(=O)c4ccc(F)c(OC)c4F)cc3s2)C1` (stereo not given), the growth in the test with SK-MEL-2 melanoma was 58.9%; in the test on EKVX NSCLC, 55.7%; with SN12C renal it was 51.3%; in the test on UO-31 renal it was 67.9%; with TK-10 renal, 85.9%; in the test on ACHN renal it was 53%. Besides, the growth in the test with CAKI-1 renal was 59%; in the test with A498 renal, 89.4%; in the test with CCRF-CEM leukemia it was 50.2%; in the test on MOLT-4 leukemia, 59.7%.

Consider `O=c1[nH]c2ccc(Cl)cc2cc1CSc1nccc(-c2ccc(Cl)cc2)n1`, for which the growth was 34.5% with SK-MEL-2 melanoma; 42.8% in the test on EKVX NSCLC; 39.9% in the test on SN12C renal; 60% in the test with UO-31 renal; 88.2% in the test on TK-10 renal; 20.2% in the test with ACHN renal. Besides, the growth with CAKI-1 renal was -51.3% (active); in the test on A498 renal, 98.4%; in the test with CCRF-CEM leukemia it was 113%; in the test with MOLT-4 leukemia, 85.5%.

For the compound `O=C1/C(=C/C2=Cc3ccccc3OC2)SC(=S)N1c1ccccc1F`, the growth in the test on SK-MEL-2 melanoma was 107%; in the test with EKVX NSCLC it was 98.8%; in the test on SN12C renal, 103%; in the test with UO-31 renal it was 82.6%; with TK-10 renal, 105%; with ACHN renal, 107%. Further, the growth is 99.1% in the test on CAKI-1 renal, 122% in the test with A498 renal, 97.5% in the test with CCRF-CEM leukemia and 95.2% with MOLT-4 leukemia.

Regarding `C=C1CCC2C3(C)COC(c4ccccc4)OC3CCC2(C)C1CC(NCc1ccccc1)C1=CCOC1=O` (stereo not given), the growth in the test on SK-MEL-2 melanoma was 101%; in the test with EKVX NSCLC it was 73.8%; in the test on SN12C renal it was 79.4%; in the test on UO-31 renal, 56.7%; with TK-10 renal, 76%; with ACHN renal, 86.4%. The growth in the test with CAKI-1 renal was 58.1%; in the test on A498 renal, 76.6%; with CCRF-CEM leukemia it was 101%; in the test with MOLT-4 leukemia it was 61.1%.

Take `Cc1nc(Nc2ccccn2)sc1C(=O)CC(SCC(=O)Nc1ccc(Cl)cc1)c1ccccc1F` (stereo not given): the growth with SK-MEL-2 melanoma is -27.1% (active); with EKVX NSCLC, 36.5%; with SN12C renal, -15.1% (active); in the test on UO-31 renal it was 30.3%; in the test with TK-10 renal, 6.79% (active); in the test with ACHN renal it was 24.6%. The growth in the test with CAKI-1 renal was 15.3%; in the test on A498 renal, 45.3%; with CCRF-CEM leukemia it was 12.4%; with MOLT-4 leukemia, 23.7%.

On to `O=c1oc2ccc(Br)cc2cc1C1=CSc2nc3sc4c(c3c(=O)n2N=C1)CCCC4`, for which the growth is 98.6% in the test on SK-MEL-2 melanoma; 97% in the test with EKVX NSCLC; 103% with SN12C renal; 69.8% with UO-31 renal; 175% in the test on TK-10 renal; 99.4% with ACHN renal. Moreover, the growth with CAKI-1 renal is 96.2%; with A498 renal it was 177%; in the test with CCRF-CEM leukemia, 84.4%; in the test on MOLT-4 leukemia, 93.2%.

As to `Cc1cc2nc3c4ccccc4n(CCNCCN(C)C)c3nc2cc1C`, the growth is 25.4% in the test with SK-MEL-2 melanoma; 73.2% with EKVX NSCLC; 25.3% in the test with SN12C renal; -16.5% (active) in the test on UO-31 renal; 54.5% in the test on TK-10 renal; 11% in the test on ACHN renal. Also, the growth was 14.1% in the test on CAKI-1 renal, 75.4% in the test on A498 renal, 21.7% in the test with CCRF-CEM leukemia and 4.83% (active) in the test with MOLT-4 leukemia.

Regarding `C=C1CCC2C3(C)COC(c4ccccc4F)OC3CCC2(C)C1CC(O)C1=CCOC1=O` (stereo not given), the growth in the test on SK-MEL-2 melanoma is 17.2%; in the test on EKVX NSCLC, 85.3%; with SN12C renal it was 39.1%; in the test with UO-31 renal, 11.7%; with TK-10 renal, 107%; in the test with ACHN renal, -23% (active). The growth in the test on CAKI-1 renal was 66%; with A498 renal, 141%; in the test with CCRF-CEM leukemia, 16.7%; in the test with MOLT-4 leukemia, 48.9%.

As for `N#Cc1c(-c2ccc(Cl)cc2)nc2n[nH]c(-c3ccc(Cl)cc3)c2c1-c1cccs1`, the growth in the test on SK-MEL-2 melanoma is 58.6%; with EKVX NSCLC, 30.3%; with SN12C renal, 45.7%; with UO-31 renal, 35.1%; in the test on TK-10 renal, 97.3%; in the test with ACHN renal it was 62.8%. Besides, the growth with CAKI-1 renal was 39%; in the test on A498 renal, 105%; in the test on CCRF-CEM leukemia, 38.1%; in the test on MOLT-4 leukemia it was 3.89% (active).
